PubChem BioAssay (NCATS)
Results filed as inconclusive are left out. Where a call stands in place of a potency, no number is given. Unmarked numbers belong to inactive results. Active and inactive are the calls of the source. The call rests on the fitted dose curve; in most records, active means well fitted curve in the direction sought with a large enough effect; inconclusive means small, poorly fitted or top-dose-only effect, or another doubt; inactive means no such curve, though single readings can be large; an effect the other way counts as inactive or inconclusive.

Key:
[1] = system: Zika virus NS2B-NS3 protease; test: Primary screen GU AMC qHTS for Zika virus inhibitors (AID 1347154); settings: Zika NS2B-NS3 unlinked protease, AMC fluorogenic substrate; series mostly up to 54.1 µM; further: nearly all actives have a fitted effect of over 70% in size; further: potency means the concentration at half of the fitted maximal effect
How it was run: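 Unlinked Zika NS2B hydrophilic domain–NS3 protease complex at 25 nM in 10 mM Tris-HCl pH 8.0, 0.01% Tween 20, with an AMC peptide substrate. Fluorescence change (340/450 nm) over 15 min at room temperature, normalized to controls, fitted to 4-parameter Hill.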

[2] = molecular target: N-terminal Xaa-Pro-Lys N-methyltransferase 1 (Homo sapiens) (UniProt Q9BV86); test: qHTS Assay for Inhibitors of N-terminal methyltransferase 1 (NTMT1): LOPAC validation of the NTMT1 SAHH-coupled ThioGlo3 Assay (AID 1347143); settings: recombinant NTMT1, SAHH-coupled ThioGlo3 fluorescence; series mostly up to 114 µM;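 further: SAH from peptide methylation measured as thiol fluorescence via SAHH coupling and ThioGlo3; nearly all actives have a fitted effect of over 70% in size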; further: potency means the concentration at half of the fitted maximal effect
How it was run: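 Steps: dispense 125nM NTMT1; pin-transfer test compounds at several concentrations, with 1uM RCC1-6 peptide as control; incubate 1 min; start with reagent holding 100uM SAM, 10uM SAHH, 15uM ThioGlo3; read at 0 and 30 min.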

[3] = system: Zika virus NS2B-NS3 protease (unlinked); test: Optimization of GU AMC qHTS for Zika virus inhibitors: Unlinked NS2B-NS3 protease assay (AID 1347151); settings: recombinant ZIKV NS2B-NS3 protease, fluorogenic AMC substrate; series mostly up to 52.5 µM; further: nearly all actives have a fitted effect of over 80% in size
How it was run: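 Fluorescence gain (340/450 nm) over 15 min at room temperature, ~20% conversion, gave percent inhibition fitted to a 4-parameter Hill equation; enzyme was unlinked NS2B-NS3 (25 nM final), pH 8.0 Tris buffer.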

[4] = molecular target: Furin (Homo sapiens) (UniProt P09958); test: Furin counterscreen qHTS for Zika virus inhibitors (AID 1347149); settings: furin enzymatic counterscreen, fluorogenic substrate; series mostly up to 114 µM; further: nearly all actives have a fitted effect of over 70% in size; further: potency means the concentration at half of the fitted maximal effect;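 on activity change, negative = inhibition: purified recombinant full-length human furin enzyme at 5 nM; fluorescence gain from furin cutting a BOC-RVRR-AMC peptide substrate over 15 min; top concentration of the series differs between compounds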
How it was run: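 Counterscreen measures cleavage of 2 microM BOC-RVRR-AMC, below its ~15 microM Km, by 5 nM full-length human furin at pH 7.0 after a 15-min compound preincubation. Inhibition derives from the 15-min fluorescence increase at 37C.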

[5] = system: Zika virus NS2B-NS3 protease (linked construct); test: Confirmatory screen NINDS AMC qHTS for Zika virus inhibitors (AID 1347152); settings: Purified linked NS2B-NS3, AMC substrate fluorescence; series mostly up to 56.6 µM; further: nearly all actives have a fitted effect of over 70% in size; further: potency means the concentration at half of the fitted maximal effect; on activity change, negative = inhibition: top concentration of the series differs between compounds
How it was run: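 IC50s from 4-parameter Hill fits of percent inhibition, based on AMC fluorescence gain (340/450 nm) over 15 min with 10 microM Bz-Nle-KRR-AMC. Enzyme: 1 nM linked NS2B-NS3 in Tris-HCl pH 8.0; 15-min compound preincubation.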

[6] = system: Zika virus NS2B-NS3 protease (unlinked complex); test: Confirmatory screen GU AMC qHTS for Zika virus inhibitors (AID 1347153); settings: Recombinant NS2B-NS3 protease, AMC substrate fluorescence; series mostly up to 57.1 µM; further: nearly all actives have a fitted effect of over 70% in size
How it was run: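 Compounds were preincubated 15 min at room temperature with 25 nM noncovalent NS2B-NS3 protease at pH 8.0; AMC substrate added at 10 microM and 15-min fluorescence gain (340/450 nm) converted to percent inhibition, fitted 4-parameter.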

[7] = system: Zika virus NS2B-NS3 protease (unlinked complex); test: Primary screen GU Rhodamine qHTS for Zika virus inhibitors: Unlinked NS2B-NS3 protease assay (AID 1347159); settings: Recombinant ZIKV NS2B-NS3 protease, Rhodamine110 substrate fluorescence; series mostly up to 107 µM; further: nearly all actives have a fitted effect of over 60% in size; further: potency means the concentration at half of the fitted maximal effect
How it was run: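 Percent inhibition came from the 15-min rise in Rhodamine110 fluorescence (1.5 microM substrate, ~15% conversion), normalized to no-inhibitor and no-enzyme wells and Hill-fitted. Unlinked protease, 25 nM, pH 8.0 Tris buffer; compounds up to 114 microM, 15-min preincubation.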

[8] = Confirmatory screen GU Rhodamine qHTS for Zika virus inhibitors qHTS (AID 1347157); settings: purified enzyme assay, Rhodamine110 substrate fluorescence, 15 min; series mostly up to 22 µM; further: nearly all actives have a fitted effect of over 70% in size
How it was run: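 Compounds, tested up to 114 microM, were incubated for 15 minutes with 25 nM unlinked NS2B-NS3 protease at pH 8.0. Cleavage of 1.5 microM Rhodamine110 substrate was then followed by fluorescence for 15 minutes.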

[9] = ZIKV-mCherry secondary qHTS for Zika virus inhibitors (AID 1347158); settings: Vero cells, ZIKV-mCherry infection imaging, 48-72 h; series mostly up to 49.2 µM; further: top concentration of the series differs between compounds
How it was run: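 Percent infection is the share of Hoechst-identified Vero nuclei with mCherry signal above 450 RFU (3 SD over negative controls). Cells were infected with recombinant ZIKV-mCherry at MOI 1 after compound addition and imaged 48–72 h later.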

Sequence of Furin (Homo sapiens) (P09958 whole entry, looked up): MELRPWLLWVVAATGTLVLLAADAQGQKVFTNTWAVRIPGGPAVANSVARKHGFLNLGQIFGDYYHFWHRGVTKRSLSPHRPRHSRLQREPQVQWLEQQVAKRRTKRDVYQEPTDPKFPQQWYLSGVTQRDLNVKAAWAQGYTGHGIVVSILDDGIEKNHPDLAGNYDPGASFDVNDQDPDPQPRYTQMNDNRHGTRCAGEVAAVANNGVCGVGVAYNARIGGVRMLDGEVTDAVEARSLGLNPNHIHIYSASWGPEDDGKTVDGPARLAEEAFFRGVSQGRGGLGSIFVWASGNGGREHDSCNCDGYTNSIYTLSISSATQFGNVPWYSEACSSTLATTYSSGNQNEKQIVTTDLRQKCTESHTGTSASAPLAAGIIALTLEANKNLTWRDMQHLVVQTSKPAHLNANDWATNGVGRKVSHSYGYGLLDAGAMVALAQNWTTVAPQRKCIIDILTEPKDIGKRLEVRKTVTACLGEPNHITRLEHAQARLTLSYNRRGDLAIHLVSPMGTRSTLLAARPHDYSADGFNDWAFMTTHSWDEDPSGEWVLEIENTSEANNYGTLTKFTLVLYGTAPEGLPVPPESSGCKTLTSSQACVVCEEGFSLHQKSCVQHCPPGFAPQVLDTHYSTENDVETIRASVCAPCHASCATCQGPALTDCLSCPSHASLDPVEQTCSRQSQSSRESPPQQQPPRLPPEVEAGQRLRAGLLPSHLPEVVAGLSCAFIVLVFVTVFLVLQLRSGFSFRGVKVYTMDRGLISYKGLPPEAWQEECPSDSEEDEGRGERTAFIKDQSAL
Sequence of N-terminal Xaa-Pro-Lys N-methyltransferase 1 (Homo sapiens) (Q9BV86 whole entry, looked up): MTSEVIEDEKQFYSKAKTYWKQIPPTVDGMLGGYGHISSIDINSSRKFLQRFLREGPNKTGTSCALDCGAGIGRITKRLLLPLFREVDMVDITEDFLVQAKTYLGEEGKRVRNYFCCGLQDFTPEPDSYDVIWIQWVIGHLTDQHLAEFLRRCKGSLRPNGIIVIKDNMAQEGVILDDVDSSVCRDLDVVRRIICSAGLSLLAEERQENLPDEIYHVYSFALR

Nc1ccc(O)cc1
Potency [1]: inactive

CCc1cc(S(=O)(=O)O)c2cc(C(C)C)cccc1-2
Potency [1]: inactive

Cn1cnc2c(NCc3ccccc3)nc(NCCO)nc21
Potency [2]: inactive
Potency [3]: inactive
Potency [1]: inactive

N[C@@H](Cc1cc(I)c(O)c(I)c1)C(=O)O
Potency [4]: inactive
Potency [5]: inactive
Potency [6]: inactive

COc1cc2c(cc1OC)CN(C(=O)[C@H](C)N[C@@H](CCc1ccccc1)C(=O)O)[C@H](C(=O)O)C2
Potency [1]: inactive

Clc1ccc2c(c1)N=C(N1CCNCC1)c1ccccc1N2
Potency [2]: inactive
Potency [3]: inactive
Potency [1]: inactive
Potency [7]: inactive

CC(=O)OC/C=C(C)/C=C/C=C(C)/C=C/C1=C(C)CCCC1(C)C
Potency [1]: inactive

CN1C(CSCC(F)(F)F)Nc2cc(Cl)c(S(N)(=O)=O)cc2S1(=O)=O (configuration not stated)
Potency [1]: inactive

O=[N+]([O-])c1ccc(-c2nc(-c3ccc(F)cc3)c(-c3ccncc3)[nH]2)cc1
Potency [3]: inactive
Potency [7]: 79.4 µM (active)

COc1cc(C=O)ccc1O
Potency [1]: inactive

COc1ccccc1N1CCN(CC(O)COc2cc(OC)c(OC)c(OC)c2)CC1 (configuration not stated)
Potency [1]: inactive

NC(=O)NS(=O)(=O)c1ccc(Cl)cc1
Potency [1]: inactive

CC(Oc1c(Cl)cccc1Cl)C1=NCCN1 (configuration not stated)
Potency [1]: inactive

O=C(COCCOCCOCC(=O)Nc1c(I)cc(I)c(C(=O)O)c1I)Nc1c(I)cc(I)c(C(=O)O)c1I
Potency [4]: inactive
Potency [1]: inactive
Potency [8]: inactive

CCOC(=O)N1CCC(n2c(=O)[nH]c3cc(Cl)ccc32)CC1
Potency [1]: inactive

Cc1nn(-c2ccccc2)c(C)c1/C=N/N1CCN(Cc2ccccc2)CC1
Potency [2]: 15.8 µM (active)
Potency [3]: inactive
Potency [7]: inactive

Cc1ccc2ccc(Cl)cc2n1
Potency [1]: inactive

O=C1NC(c2cccc([N+](=O)[O-])c2)=CCN1c1ccccc1O
Potency [2]: 50.1 µM (active)
Potency [3]: inactive
Potency [1]: inactive
Potency [7]: inactive

O=C(O)Cn1c(=O)n(Cc2ccc(Br)cc2F)c(=O)c2ccc(Cl)cc21
Potency [1]: inactive

O=C(CCCCC(=O)Nc1c(I)cc(I)c(C(=O)O)c1I)Nc1c(I)cc(I)c(C(=O)O)c1I
activity change, negative = inhibition [4]: 9.18% [at 18.8 µM]
Potency [8]: inactive

COc1ccccc1N1CCN(CCN2C(=O)CC3(CCCC3)CC2=O)CC1
Potency [2]: 56.2 µM (active)
Potency [3]: inactive
Potency [1]: inactive
Potency [7]: inactive

CCCCCCCCCCCCCCCCCCNC(=O)OC1CCN(C(=O)OC[C@H](COC(=O)N(Cc2cccc[n+]2CC)C(=O)c2ccccc2OC)OC)CC1
Potency [1]: inactive

O=C(Nc1ccc(S(=O)(=O)N2CCOCC2)cc1)c1cc(Cl)ccc1NS(=O)(=O)c1ccc(Cl)s1
Potency [4]: 21.5 µM (active)
Potency [5]: 17.1 µM (active)
Potency [6]: 17.1 µM (active)
Potency [1]: 14.4 µM (active)

C[N+]1(CC2COC(c3ccccc3)(c3ccccc3)O2)CCCCC1 (configuration not stated)
Potency [1]: inactive

Oc1ccccc1
Potency [1]: inactive

COc1cccc2c1[C@@H]1CN(CCCCn3c(=O)[nH]c4c(sc5ncc(-c6ccccc6)nc54)c3=O)C[C@@H]1CO2
Potency [3]: inactive

CCCCCC(=O)O[C@]1(C(C)=O)CC[C@H]2[C@@H]3CCC4=CC(=O)CC[C@]4(C)[C@H]3CC[C@@]21C
Potency [1]: inactive

Nc1ncnc2n[nH]c(Nc3ccc(F)cc3)c12
Potency [2]: inactive
Potency [3]: inactive
Potency [7]: inactive

N[C@@H](Cn1ccc(=O)c(O)c1)C(=O)O
Potency [2]: inactive
Potency [3]: inactive
activity change, negative = inhibition [7]: 13% [at 11.5 µM]

Brc1ccc([C@H]2CN3CCSC3=N2)cc1
Potency [2]: 79.4 µM (active)
Potency [7]: inactive

Nc1nc(=O)n([C@@H]2O[C@H](CO)[C@@H](O)[C@@H]2F)cc1I
Potency [1]: inactive

CN1C(=O)c2ccccc2C1=O
Potency [1]: inactive

O=C(CCCl)NCCc1ccccc1
Potency [1]: inactive

COCCOCC(OC)OC
Potency [1]: inactive

CCC(=O)O[C@H]1[C@H](O[C@@H]2[C@@H](C)[C@H](O[C@H]3C[C@@](C)(OC)[C@@H](O)[C@H](C)O3)[C@@H](C)C(=O)O[C@H](CC)[C@@](C)(O)[C@H](O)[C@@H](C)C(=O)[C@H](C)C[C@@]2(C)O)O[C@H](C)C[C@@H]1N(C)C
Potency [4]: 34.1 µM (active)
Potency [5]: 13.6 µM (active)
Potency [6]: 19.2 µM (active)

CNC(=O)c1c(I)c(NC(C)=O)c(I)c(C(=O)O)c1I
Potency [1]: inactive

Cc1nc(C2CCCCC2)c(-c2ccc(S(N)(=O)=O)c(F)c2)o1
Potency [4]: 24.1 µM (active)
Potency [5]: 24.1 µM (active)
Potency [1]: 14.4 µM (active)

CCOC(=O)Cn1cccc1-c1nc(-c2ccc(OC)cc2)c(-c2ccc(OC)cc2)s1
Potency [5]: 24.1 µM (active)
outcome [9]: inactive
Potency [7]: inactive

CC(C)(C)C(=O)OCOC(=O)C1N2C(=O)CC2S(=O)(=O)C1(C)C (configuration not stated)
Potency [1]: inactive
